JMJD2A Tudor inh – blocks the human JMJD2A Tudor domain; AlphaScreen JMJD2A-Tudor / H3K4me3 peptide binding; AID 504339; actives 4.4% (n = 390,000); Potency, µM (doses to about 114 µM), inactives show top-dose activity change, negative = inhibition, actives largely listed as inhibitors; also: % is scaled to controls: 0 for no effect and ±100 for the full control effect; nearly all actives have a fitted effect of over 50% in size
G9a inh – blocks human histone lysine methyltransferase G9a. Q96KQ7. G9a H3K9 monomethylation, AlphaScreen, 2 h. Potency, µM (titrated, usually from 102 µM), for the others: top-dose activity, negative = inhibition, usual class: inhibitors. actives 8.8% (n = 350,000). AID 504332; also: % is scaled to controls: 0 for no effect and ±100 for the full control effect; nearly all actives have a fitted effect of over 75% in size
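Quantitative HTS format: methyltransferase activity on a biotin-tagged H3K9 peptide is measured by AlphaScreen, using a rabbit anti-monomethyl-H3K9 antibody with streptavidin donor and anti-IgG acceptor beads. Final levels are 20 nM enzyme, 500 nM peptide, 20 uM SAM; 2 h RT.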
PLK1 PBD block – PLK1 (human) polo-box domain binding inhibition; Plk1 PBD binding of FITC phosphopeptide, fluorescence polarization; Potency, µM, without a hit: max response, negative = inhibition, actives largely listed as inhibitors; actives 2.8% (n = 360,000); AID 720504; also: series mostly up to about 57 µM; % is scaled to controls: 0 for no effect and ±100 for the full control effect; nearly all actives have a fitted effect of over 65% in size
Target sequence (P53350 whole entry, looked up, the tested form may be a part): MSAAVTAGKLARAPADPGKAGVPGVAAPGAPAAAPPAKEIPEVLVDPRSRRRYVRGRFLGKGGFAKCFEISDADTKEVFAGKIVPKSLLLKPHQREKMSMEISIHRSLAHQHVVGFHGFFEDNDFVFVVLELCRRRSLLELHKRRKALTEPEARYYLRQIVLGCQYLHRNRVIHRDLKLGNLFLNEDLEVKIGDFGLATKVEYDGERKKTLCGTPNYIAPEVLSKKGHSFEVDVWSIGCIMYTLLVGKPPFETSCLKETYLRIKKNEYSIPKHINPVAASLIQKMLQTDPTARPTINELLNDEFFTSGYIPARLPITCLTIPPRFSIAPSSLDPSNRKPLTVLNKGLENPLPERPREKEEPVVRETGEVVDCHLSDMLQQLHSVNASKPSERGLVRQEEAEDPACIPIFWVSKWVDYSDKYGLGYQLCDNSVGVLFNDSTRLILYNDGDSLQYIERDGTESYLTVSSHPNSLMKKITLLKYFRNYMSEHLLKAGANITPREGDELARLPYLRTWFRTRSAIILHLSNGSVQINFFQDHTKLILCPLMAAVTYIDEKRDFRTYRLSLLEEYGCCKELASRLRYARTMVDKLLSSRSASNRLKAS
Sfp PPTase inh – inhibitors of Bacillus subtilis Sfp phosphopantetheinyl transferase | Q9F4F7 | Biochemical Sfp PPTase activity, qHTS | Potency, µM, inactives show largest response in the series, negative = inhibition, actives largely listed as inhibitors | actives 3.5% (n = 310,000);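 also: the enzyme is Sfp with the accession as filed and its product quenches rhodamine fluorescence; 0% = enzyme reaction without inhibitor and -100% = no enzyme wells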
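Reaction rates are the 30-min fluorescence difference (ex 525, em 598 nm) in wells containing 15 nM Sfp, 5 uM rhodamine-CoA and 12.5 uM BHQ-2-YbbR at pH 7.6 with 10 mM MgCl2.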
BAZ2B inh – blocks human BAZ2B; Q9UIF8; AlphaScreen BAZ2B-H3K14Ac peptide displacement; Potency, µM (titrated, usually from 114 µM), for inactives: at the top dose activity change, negative = inhibition, most hits filed as inhibitors; actives 4.4% (n = 360,000); AID 504333; also: % is scaled to controls: 0 for no effect and ±100 for the full control effect; nearly all actives have a fitted effect of over 60% in size
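AlphaScreen displacement: compounds (up to 110uM) incubated 30 min at room temperature with a preformed 50 nM BAZ2B/50 nM biotinylated H3K14Ac peptide complex in PBS pH 7.4 with Tween-20. Donor and acceptor beads at 10 ug/mL final added, 20 min light-protected before reading.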
HP1b binding inh – HP1-beta chromodomain-methylated histone interaction inhibition | Potency, µM (series often up to 114 µM), inactives show at the highest dose activity change, negative = inhibition, usual class: inhibitors | actives 0.56% (n = 390,000) | AlphaScreen HP1-beta / biotin-H3K9me3 peptide binding; also: nearly all actives have a fitted effect of over 70% in size
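HP1-beta protein (50 nM final) preincubated 30 min at room temperature with biotinylated H3(1-18)K9me3 peptide (50 nM) in PBS pH 7.4, 0.01% Tween-20, then compound added for 30 min. AlphaScreen streptavidin donor/nickel chelate acceptor beads (10 ug/mL final), 30 min dark, luminescence read.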
The depositor's hits bear a star; u = inconclusive; x = no result given; ! = a repeat was not active; [ ] = another dose, or the depositor's remark. Hits are enriched below; roughly 12% of the tested compounds scored in any of these assays. Calls follow the shape of the dose curve; as a rule, active = well fitted curve in the direction sought with a large enough effect; inconclusive = small, poorly fitted or top-dose-only effect, or another doubt; inactive = no such curve, though single readings can be large; an effect the other way counts as inactive or inconclusive. Potency is read from the fitted curve at half-maximal effect.

SMILES	JMJD2A Tudor inh	G9a inh	PLK1 PBD block	Sfp PPTase inh	BAZ2B inh	HP1b binding inh
COc1ccc(C2/C(=C(/O)c3ccccc3)C(=O)C(=O)N2CC(C)O)c(OC)c1 (stereo not drawn)	18µM*	u	-14%	-4%	-25%	11%
N#Cc1cc2c(nc1SCc1nc3ccccc3[nH]1)CCC2	x	u	x	56µM*	9%	x
COC(=O)[C@H](CCSC)NC(=O)c1cc2c(cn1)[nH]c1ccccc12	u	1.8µM*	3µM*	8.9µM*	-34%	u
CCc1ccc(OCC(O)CN2CCN(c3ccc(OC)cc3)CC2)cc1 (stereo not drawn)	35µM*	10µM*	-4%	-16%	71µM*	-16%
N[C@H](CS)C(=O)O	x	-1%[59 µM]	x	32µM*	x	x
CCCC1C2CN(C(C)=O)CC=C2C(C#N)=C(N)C1(C#N)C#N (stereo not drawn)	-9%	14µM*	-9%	-6%	-6%	57%
CC(C)(C)C1CCC(=NNC(=O)C(=O)NCc2ccco2)CC1 (stereo not drawn)	-15%	20µM*	-13%	3%	u	25%
COCCN1C(=O)C(=O)/C(=C(/O)c2cccc(OC)c2)C1c1ccncc1 (stereo not drawn)	u	50µM*	-9%	-3%	-17%	6%
COCCN(CCOC)S(=O)(=O)c1ccc(C(=O)Nc2sc3c(c2C(N)=O)CCCCC3)cc1	-15%	35µM*	u	50µM*	7%	u
O=[N+]([O-])c1ccc(S(=O)(=O)Nc2nnc(C(F)(F)F)s2)cc1	-27%	45µM*	-17%	14%	-30%	37%
O=C(Cn1c(-c2ccccc2)c[n+]2ccsc12)c1ccc([N+](=O)[O-])cc1	-31%	-38%	30µM*	-13%	-18%	8%
Cc1nnc(NC(=O)C2CCN(C(=O)c3ccsc3)CC2)s1	3%	x	x	x	x	53%
COc1ccc(NC(=O)c2ccc3c(=O)n(CC4CCCO4)c(=S)[nH]c3c2)c(OC)c1 (stereo not drawn)	-22%	-4%	1%	-2%	-5%	7%
CCc1ccc(NC(=O)c2ccc(CN3CC(=O)N4CCCCC4C3=O)cc2)cc1 (stereo not drawn)	-21%	3%[59 µM]	x	x	-3%	-5%
COc1ccc(CNC2c3ccccc3-c3ccccc32)cc1OC	-19%	u	-20%	16%	-28%	-3%
CCOC(=O)c1c(C)sc(-c2c(-c3cc(C)ccc3C)[nH]c3c2c(=O)n(C)c(=O)n3C)c1O	u	u	x	x	79µM*	5%
CC(=O)Nc1ccc2nc(SCC(=O)Nc3ccc(N4CCOCC4)c(Cl)c3)sc2c1	-21%	43%[0.501 µM]	-10%	-29%	11µM*	22%
COc1ccc(C2=NN(C(C#N)c3ccc(OC)c(OC)c3)C(c3ccccc3)C2)cc1 (stereo not drawn)	7%	u	-5%	-18%	58%	101%
O=[N+]([O-])c1cccc(S(=O)(=O)Nc2ccc(-c3ccc(N4CCOCC4)nn3)cc2)c1	-26%	45µM*	9%	x	-6%	13%
Cc1ccccc1OCC(=O)Nc1ccc(S(=O)(=O)Nc2ncccn2)cc1	-15%	u	x	x	1%	37%
Nc1nc(NCc2ccc(Cl)cc2Cl)c2[nH]cnc2n1	-21%	x	x	x	x	18%
O=S(=O)(Nc1ccccc1N1CCCCC1)c1ccc(Cl)s1	u	-10%	3µM*	-13%	-37%	u
Cc1ccc(-c2cc(C(=O)N3CCN(c4ncccn4)CC3)c3ccccc3n2)cc1	-13%	45µM*	1%	-20%	-35%	26%
C[C@H](NC(=O)[C@@H](Cc1c[nH]c2ccccc12)NC(=O)[C@@H](N)Cc1cnc[nH]1)C(=O)N[C@@H](Cc1c[nH]c2ccccc12)C(=O)N[C@H](Cc1ccccc1)C(=O)N[C@@H](CCCCN)C(N)=O	x	x	x	22%	x	x
CCOc1ccc(-n2c(SCC(=O)Nc3cc(C)on3)nc3c(c2=O)SCC3)cc1	-18%	-5%	-9%	-2%	0%	-3%
SMILES	JMJD2A Tudor inh	G9a inh	PLK1 PBD block	Sfp PPTase inh	BAZ2B inh	HP1b binding inh
Cc1ccc(/C(O)=C2/C(=O)C(=O)N(c3ccccn3)C2c2ccc(F)cc2)cc1 (stereo not drawn)	-11%	40µM*	1%	u	-31%	6%
O=C(CSc1ncnc2ccccc12)NCc1ccco1	u	0%[59 µM]	-24%	1%	-37%	9%
Cc1cccc2sc(N(CCN(C)C)C(=O)/C=C/c3cccs3)nc12	u	u	-8%	32µM*	-35%	24%
CSc1cccc(CN2CCCC(C(=O)Nc3cccc(-n4cccn4)c3)C2)c1 (stereo not drawn)	u	x	-20%	8%	-8%	-20%
CCCCc1ccc(NC(=O)Cn2cnc3c2c(=O)n(C)c(=O)n3C)cc1	-9%	-32%[59 µM]	x	x	1%	25%
CN1CCN(/N=C/c2nc(-c3ccccc3)n3ccccc23)CC1	u	14µM*	-9%	-10%	u	-5%
COc1cccc(/C(O)=C2/C(=O)C(=O)N(CCN3CCOCC3)C2c2cccs2)c1 (stereo not drawn)	u	45µM*	-14%	3%	-4%	14%
Cc1csc(Nc2cccc3ccccc23)n1	u	45µM*	-18%	1%	50µM*	u
Cc1nn(CC(=O)NCCC2=CCCCC2)c(C)c1[N+](=O)[O-]	-2%	-36%	6%	x	4%	43%
COC(=O)C1=C(C)N(CCCC(=O)O)C(=O)NC1c1ccc([N+](=O)[O-])cc1 (stereo not drawn)	-16%	x	-2%	x	x	28%
C#CCN1C(C)=C(C(=O)OC)C(c2cccc([N+](=O)[O-])c2)C(C(=O)OCC)=C1C (stereo not drawn)	-32%	11µM*!	-2%	x	-29%	7%
